Assay results published in PubChem BioAssay.
Calls of active or inactive are those of the source. Unless noted, how the calls were made is not given here.

Assays:
[1] = system: XIP peptide (Xip251-270) binding; assay: small-molecule binders of XIP peptide, primary screen, biochemical, small-molecule microarray, fluorescence 635/667 nm, 0.1 µg/mL protein (AID 1182); details: fluorescent protein binding, 635 nm, higher = more signal, called active from +8 up or from −8 down
[2] = system: XIP peptide (Xip251-270); assay: small-molecule binders of XIP peptide, primary screen, biochemical, small-molecule microarray, fluorescence 635/667 nm, 0.5 µg/mL protein (AID 1183); details: small-molecule microarray binding, fluorescence 635 nm; higher = more signal
[3] = Plasmodium falciparum growth inhibition, primary screen, strain 3D7, DAPI fluorescence, 100 nL (AID 1184);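 further: parasites grown inside human red blood cells in medium with human serum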; details: P. falciparum 3D7 growth, 3 d, higher = more signal
[4] = molecular target: Homeobox protein Hox-A13 (Mus musculus) (UniProt Q62424); assay: inhibitors of HoxA13-DNA binding, primary screen, biochemical, fluorescence polarization, labeled oligonucleotide (AID 1185); details: 15 min, higher = more signal, called active from +8 up or from −8 down
[5] = inhibitors of hydroxyurea-induced Chk1 phosphorylation, primary screen, imaging, HeLa, phospho-Chk1 antibody, percent positive cells (AID 1186); details: hydroxyurea-induced phospho-Chk1 immunofluorescence imaging, higher = more signal
[6] = inhibitors of hydroxyurea-induced Chk1 phosphorylation, primary screen, imaging, HeLa, phospho-Chk1 nuclear intensity (AID 1187); details: hydroxyurea-induced phospho-Chk1 immunofluorescence imaging, higher = more signal

Chain of Homeobox protein Hox-A13 (Mus musculus) (Q62424 whole entry, looked up): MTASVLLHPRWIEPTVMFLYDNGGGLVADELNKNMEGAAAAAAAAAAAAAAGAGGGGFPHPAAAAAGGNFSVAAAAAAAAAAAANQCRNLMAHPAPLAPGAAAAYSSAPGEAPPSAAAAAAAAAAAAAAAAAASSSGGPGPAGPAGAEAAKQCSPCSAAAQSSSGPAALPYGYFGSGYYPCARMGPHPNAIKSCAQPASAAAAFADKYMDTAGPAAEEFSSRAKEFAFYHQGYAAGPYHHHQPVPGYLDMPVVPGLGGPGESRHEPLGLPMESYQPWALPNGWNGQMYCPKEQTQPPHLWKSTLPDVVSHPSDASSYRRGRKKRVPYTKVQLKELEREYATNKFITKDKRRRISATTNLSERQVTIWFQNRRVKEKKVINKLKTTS

Row | SMILES | composite z-score [1] | composite z-score [2] | z-score [3] | z-score [4] | z-score [5] | z-score [6]
1 | C[N+](C)(C)CCCCCCNC(=O)[C@H]1C[C@H]2C(=O)N[C@@H](Cc3ccccc3)C(=O)N2[C@H]1c1cccc(OCCO)c1 | 0.875 (inactive) | 0.817 | -0.463 | -5.91 (inactive) | 0.685 (inactive) | 0.484 (inactive)
2 | O=C1OCC=C[C@H]2OC34C=CCN(CCN5CCOCC5)C(=O)[C@H]3N(CCO)C(=O)[C@@H]4[C@@H]12 (some centres not stated) | 0.218 (inactive) | 0.775 | 0.703 | -5.02 (inactive) | -0.474 (inactive) | -0.371 (inactive)
3 | [N-]=[N+]=Nc1ccccc1[C@H]1OC(c2ccc(OCCCO)cc2)=N[C@@]1(CCS(=O)(=O)c1ccccc1)C(=O)NCc1ccccc1 | 0.273 (inactive) | 0.774 | -2.48 | -1.99 (inactive) | 0.517 (inactive) | 0.227 (inactive)
4 | C#CCOc1ccc(C[C@@H](C(=O)OC)N(CC#C)[C@@H](/C=C/C2CC2)[C@H](O)Cc2ccccc2)cc1 | -0.365 (inactive) | -0.119 | -1.21 | -3.88 (inactive) | -0.146 (inactive) | -0.432 (inactive)
5 | CC(C)(C)OC(=O)CC[C@]1(C(N)=O)N=C(c2ccc(OCCCO)cc2)O[C@H]1c1ccccc1 | 1.25 (inactive) | -0.612 | 0.404 | -2.87 (inactive) | 0.444 (inactive) | -0.0163 (inactive)
6 | O=C1O[C@H](c2ccccc2)[C@H](c2ccccc2)N2[C@H]1[C@@H](C(=O)NC[C@H](O)c1ccccc1)[C@]1(C(=O)Nc3ccccc31)[C@H]2c1ccc(O)cc1 | 1.5 (inactive) | 0.665 | -0.834 | -4.25 (inactive) | -0.0383 (inactive) | 0.188 (inactive)
7 | COCC(=C=CC[C@H](O)c1cccc(OCCO)c1)C[C@H](O)c1cc(Cl)cc(Cl)c1O | 0.378 (inactive) | 0.825 | -0.366 | -4.71 (inactive) | 0.144 (inactive) | 0.532 (inactive)
8 | CCOC(=O)C[C@H]1[C@H](OC(=O)c2ccc(-c3ccccc3)cc2)[C@@H](NC(=O)c2ccccc2)c2cc(OCCCO)ccc2N1C(=O)Cc1ccc(OC)cc1 | -0.11 (inactive) | -0.664 | -1.09 | -1.36 (inactive) | -0.0036 (inactive) | 0.16 (inactive)
9 | CCCCCCc1nc(-c2ccc(-c3ccc(Cl)c(Cl)c3)o2)cc2c1[Si](C(C)C)(C(C)C)O[C@H]2c1ccccc1 | 2.93 (inactive) | 0.393 | -1.3 | -1.4 (inactive) | -0.682 (inactive) | -0.449 (inactive)
10 | Cc1ccc([C@H]2C(C(=O)O)=CCN2S(=O)(=O)c2ccc(C)cc2)cc1 | -0.609 (inactive) | 0.66 | 0.546 | -2.98 (inactive) | 0.586 (inactive) | -0.222 (inactive)
11 | COCC(=C=CC[C@@H](O)c1ccc(OCCO)cc1)C[C@@H](O)c1ccccn1 | 1.51 (inactive) | -0.161 | 0.797 | -5.97 (inactive) | 0.117 (inactive) | 0.265 (inactive)
12 | COc1ccc(NN2C(C(O)c3ccc(N(C)C)cc3)C=CC3C(=O)N(C4CCCCC4)C(=O)C32)cc1 (configuration not stated) | 1.02 (inactive) | 0.68 | -0.087 | -4.68 (inactive) | -0.217 (inactive) | -0.837 (inactive)
13 | COc1ccc(CCNC(=O)[C@@]2(C)c3ccccc3C(=O)N(c3ccc(C)cn3)[C@H]2c2ccc(CO)cc2)cc1 | 1.66 (inactive) | 0.639 | 1.36 | -1.58 (inactive) | 0.366 (inactive) | 0.822 (inactive)
14 | CCCNC(=O)[C@@]1(Sc2ccc(C)cc2)CC(=O)N(Cc2ccccc2C(F)(F)F)[C@@H]1c1ccc(CO)cc1I | -0.163 (inactive) | 0.704 | -1.69 | -1.3 (inactive) | -0.104 (inactive) | 0.0829 (inactive)
15 | COc1ccccc1CN1C(=O)c2ccccc2[C@@H](C(=O)NCc2ccccc2)[C@@H]1c1ccc(CO)cc1 | 0.737 (inactive) | 0.785 | -1.45 | -1.22 (inactive) | -0.295 (inactive) | -0.0433 (inactive)
16 | Cc1ccc(S[C@]2(C(=O)NCC(C)C)CC(=O)N(Cc3cc(C(F)(F)F)cc(C(F)(F)F)c3)[C@@H]2c2ccc(CO)cc2)cc1 | -0.0537 (inactive) | 0.0501 | -0.309 | -2.19 (inactive) | -0.0406 (inactive) | -0.284 (inactive)
17 | O=C1[C@@]23C=C(Br)[C@H](C[C@@H]2COC3)[C@]12CO2 | -0.0125 (inactive) | -1.48 | 1.81 | -7.3 (inactive) | 0.825 (inactive) | 0.343 (inactive)
